Bioassay records from PubChem BioAssay.
The entries come from a sample that favours hits as a whole.
DUX4 txn inh = inhibitors of DUX4-driven ZSCAN4 reporter expression, primary screen, 293T cells, Gaussia and Italica luciferase; activity change, negative = inhibition, % (concentration not given with the values); 37,000 tested, 0.8% active; 293T-iDUX4 ZSCAN4-Gaussia luciferase reporter, 24 h; hits give low values;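 active = mean inhibition of at least 10% in the main channel, exceeding the control channel by a set limit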;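 note: 0% = median of neutral control wells and -100% = median of positive control wells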
An asterisk follows results filed as active; ! = not confirmed by another sample.

SMILES | DUX4 txn inh
C/C=C/c1ccc(C2[C@H]3CNC[C@@H]2N3S(=O)(=O)c2ccc(C)cc2)cc1 (some centres undefined) | 18
C/C=C/c1ccc([C@H]2[C@H](CO)N(S(=O)(=O)Cc3ccccc3)C23CN(C(=O)C2CC2)C3)cc1 | -2
Cc1ccc(-c2ccccc2[C@H]2[C@@H](C#N)N(C(=O)NC3CCCC3)[C@H]2CO)cc1 | -8
CCCNC(=O)N1CC2(C1)CN(Cc1ccccc1)[C@H](CO)c1[nH]c3cc(OC)ccc3c12 | -8
O=S(=O)(c1ccccc1)N1CCCCN2[C@H](C1)[C@H](c1ccc(C#Cc3cccnc3)cc1)[C@@H]2CO | -45*
COCC#Cc1cnc2c(c1)C(=O)N([C@H](C)CO)C[C@H](C)[C@H](CN(C)C(=O)c1ccc3c(c1)OCO3)O2 | -4
O=C(C1CCC1)N1CC2(C1)[C@H](c1ccccc1)[C@H](CO)N2Cc1ccccc1F | -7
N#Cc1cccc(-c2ccc3c(c2)[C@H]2[C@H](CCN2Cc2ccncc2)[C@@H](CO)N3)c1 | -47*
COc1ccccc1CN1C[C@@H]2N[C@H](C1)C2c1ccc(-c2ccncc2)cc1 (some centres undefined) | -14*!
O=C(C[C@H]1C[C@H]2c3cc(NC(=O)Nc4ccc(C(F)(F)F)cc4)ccc3O[C@H]2[C@H](CO)O1)NCc1ccc2c(c1)OCO2 | -6
COc1ccccc1CNC(=O)C[C@@H]1C[C@@H]2c3cc(NC(=O)CN(C)C)ccc3O[C@@H]2[C@@H](CO)O1 | 6
N#Cc1ccc(-c2ccc([C@H]3[C@H]4CN(C(=O)Nc5ccc(F)cc5)CCCCN4[C@H]3CO)cc2)cc1 | 39
CN1CCCCN2[C@H](CO)[C@H](c3ccc(C#Cc4ccccc4F)cc3)[C@@H]2C1 | 6
C[C@H]1CN([C@@H](C)CO)C(=O)c2c(c3ccccc3n2C)-c2ccccc2CO[C@H]1CN(C)Cc1cccc(C(=O)O)c1 | -2
OC[C@@H]1[C@H](c2ccc(-c3cccc(F)c3)cc2)[C@@H]2CN(CCC(F)(F)F)CCCCN12 | -6
O=C(C1CC1)N1CC2(C1)[C@@H](c1ccccc1)[C@@H](CO)N2Cc1ccccc1F | -2
O=C(CN1CCOCC1)N1CCCCN2[C@H](CO)[C@@H](c3ccc(C#Cc4ccccc4F)cc3)[C@@H]2C1 | -36*
O=C(c1cccc(F)c1)N1CCCCN2[C@H](C1)[C@H](c1ccc(/C=C/c3ccccc3)cc1)[C@@H]2CO | -9
OC[C@H]1Nc2ccc(-c3cccc(F)c3)cc2[C@H]2[C@@H]1CCN2Cc1ccncc1 | -20*
Cc1ccccc1-c1ccc([C@H]2[C@H](CO)N3C(=O)CN(C(=O)Cc4ccccn4)C[C@@H]23)cc1 | -2
Cc1ccccc1S(=O)(=O)N1CCCCN2[C@@H](CO)[C@@H](c3ccc(-c4cccnc4)cc3)[C@@H]2C1 | 0
C[C@@H]1CC=CC[C@H](c2ccc(F)cc2)NC(=O)[C@H](C)N(C)C(=O)c2ccccc2O1 (mixture of isomers) | -1
CCNC(=O)[C@H]1[C@H](CO)[C@H]2Cn3c(cccc3=O)[C@@H]1N2C(=O)c1ccc(F)cc1 | -1
Cn1cnc(S(=O)(=O)N2CCCCN3[C@H](C2)[C@H](c2ccc(-c4cccc(F)c4)cc2)[C@@H]3CO)c1 | 9
O=S(=O)(c1ccc(F)cc1)N1CCCCN2[C@@H](CO)[C@@H](c3ccc(C4=CCCCC4)cc3)[C@@H]2C1 | -4
SMILES | DUX4 txn inh
CCS(=O)(=O)N1Cc2cc(C(=O)O)nc(-c3cccc(-c4ccc(C#N)cc4)c3)c2[C@H]1CCO | 4
COC(=O)C[C@H]1CC[C@@H]2[C@@H](COc3ccc(NC(=O)c4cscn4)cc3C(=O)N2C)O1 | -3
Cc1ccc(S(=O)(=O)NCC[C@@H]2CC[C@H](NC(=O)CCN3CCCCC3)[C@@H](CO)O2)cc1 | 4
Cc1ccc(S(=O)(=O)N2[C@@H]3CNC[C@H]2C3c2ccc(-c3ccc(C#N)cc3)cc2)cc1 (some centres undefined) | 17
O=C(C[C@H]1C=C[C@H](NC(=O)C2CC2)[C@@H](CO)O1)NCc1ccncc1 | 4
COc1ccc2c3c(n(C)c2c1)[C@@H](CO)N(C)CC31CCN(S(=O)(=O)c2cn(C)cn2)CC1 | 28
CN1CCN(C(=O)C[C@H]2C[C@H]3c4cc(NC(=O)Cc5ccncc5)ccc4O[C@H]3[C@@H](CO)O2)CC1 | 12
O=C(C[C@@H]1C[C@H]2c3cc(NS(=O)(=O)c4ccc(F)cc4)ccc3O[C@H]2[C@H](CO)O1)NC1CCCCC1 | -3
CN(C)CC(=O)Nc1ccc2c(c1)[C@@H]1C[C@@H](CC(=O)NCc3ccc(-c4ccccc4)cc3)O[C@H](CO)[C@@H]1O2 | -5
O=C(CN1CCOCC1)N1C[C@@H]2N[C@H](C1)C2c1ccc(/C=C/c2ccccc2)cc1 (some centres undefined) | -5
Cc1ccccc1S(=O)(=O)N1CCCCN2[C@H](CO)[C@@H](c3ccc(-c4cccc(F)c4)cc3)[C@H]2C1 | -39*
Cc1noc(C)c1S(=O)(=O)N(C)C[C@H]1Oc2c(cccc2N(C)C)C(=O)N([C@@H](C)CO)C[C@H]1C | -5
COCC#Cc1ccc([C@@H]2[C@@H](CO)N3CCCCN(Cc4ccncc4)C[C@H]23)cc1 | 24
COc1cccc(CN2C[C@@H]3N[C@H](C2)C3c2ccc(-c3ccccc3C)cc2)c1 (some centres undefined) | -35*!
Cc1ccccc1S(=O)(=O)N(C)C[C@H]1OCc2ccccc2-c2c(n(C)c3ccccc23)C(=O)N([C@H](C)CO)C[C@@H]1C | -35*
OC[C@@H]1Nc2ccc(-c3cccc(F)c3)cc2[C@@H]2[C@H]1CCN2Cc1ccncc1 | 1
Cc1ccc(S(=O)(=O)N[C@H]2CC[C@H](CC(=O)N3CCc4ccccc4C3)O[C@@H]2CO)cc1 | 0
c1cc(-c2ccc(C3[C@@H]4CN(Cc5nccs5)C[C@H]3N4)cc2)ccn1 (some centres undefined) | -1
CC(C)(O)C#Cc1ccc([C@@H]2[C@@H](CO)N3CCCCN(C(=O)c4ccc(F)cc4)C[C@H]23)cc1 | 1
COc1ccc2c3c([nH]c2c1)[C@H](CO)N(Cc1ccc(Cl)cc1)CC31CN(S(C)(=O)=O)C1 | -45*
CN(C)C(=O)c1cccc(-c2ccc(C3[C@@H]4CN(Cc5cocn5)C[C@H]3N4)cc2)c1 (some centres undefined) | 10
N#Cc1ccc(-c2ccc([C@@H]3[C@@H]4CN(Cc5cocn5)C[C@H]3N4)cc2)cc1 | -75*
CN(C)CC#Cc1ccc([C@@H]2[C@H](CO)N3CCCCN(C(=O)Nc4cc(F)ccc4F)C[C@@H]23)cc1 | 20
CN(C)C(=O)c1ccc(-c2ccc(C3[C@@H]4CN(Cc5nccs5)C[C@H]3N4)cc2)cc1 (some centres undefined) | -1
C[C@@H]1CN([C@@H](C)CO)C(=O)c2cc(-c3ccc(C#N)cc3)cnc2O[C@@H]1CN(C)C(=O)CC1CC1 | 3
COc1ccc2c3c([nH]c2c1)[C@@H](CO)N(C(=O)c1ccc(F)cc1)CC31CN(C(=O)Nc2ccc(F)cc2)C1 | 4
C[C@@H]1CN([C@H](C)CO)C(=O)c2c(c3ccccc3n2C)-c2ccccc2CO[C@H]1CN(C)C | 4
COc1ccc2c3c([nH]c2c1)[C@H](CO)N(Cc1ccccc1F)CC31CN(S(C)(=O)=O)C1 | -45*
CCCN1C[C@@H](C)[C@@H](OC)CN(C)C(=O)c2cc(NS(=O)(=O)c3ccccc3)ccc2OC[C@H]1C | 7
COc1ccc([C@H]2CC=CC[C@@H](C)Oc3ccccc3C(=O)N(C)[C@H](Cc3ccccc3)C(=O)N2)c(OC)c1 (mixture of isomers) | 6
